Test results: PubChem BioAssay AID504840 (Johns Hopkins Ion Channel Center, 2011)
Screen size: about 1,500 compounds; about 890 (59%) were called active.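 How the source made its calls: active means inhibition of the choline-evoked signal at any tested dose together with a fitted dose-response curve; inactive means no inhibition at any dose or no curve.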 The set was probably picked from earlier hits. A selection follows. Potency and affinity values are given separately.

The compounds below were run against High affinity choline transporter 1 (Homo sapiens) (UniProt Q9GZV3) (assay: CHT inhibitors, dose response, cell-based, 5-point CRC, membrane potential dye (AID 504840;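 further: 0% = buffer-only response and 100% = EC90 choline response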)). Settings: HEK293-CHT, choline-induced depolarization, CHT with LV-to-AA double alanine mutation; series mostly up to 37 µM; inhibition: at the top concentration.
High affinity choline transporter 1 (Homo sapiens), sequence (Q9GZV3 whole entry, looked up): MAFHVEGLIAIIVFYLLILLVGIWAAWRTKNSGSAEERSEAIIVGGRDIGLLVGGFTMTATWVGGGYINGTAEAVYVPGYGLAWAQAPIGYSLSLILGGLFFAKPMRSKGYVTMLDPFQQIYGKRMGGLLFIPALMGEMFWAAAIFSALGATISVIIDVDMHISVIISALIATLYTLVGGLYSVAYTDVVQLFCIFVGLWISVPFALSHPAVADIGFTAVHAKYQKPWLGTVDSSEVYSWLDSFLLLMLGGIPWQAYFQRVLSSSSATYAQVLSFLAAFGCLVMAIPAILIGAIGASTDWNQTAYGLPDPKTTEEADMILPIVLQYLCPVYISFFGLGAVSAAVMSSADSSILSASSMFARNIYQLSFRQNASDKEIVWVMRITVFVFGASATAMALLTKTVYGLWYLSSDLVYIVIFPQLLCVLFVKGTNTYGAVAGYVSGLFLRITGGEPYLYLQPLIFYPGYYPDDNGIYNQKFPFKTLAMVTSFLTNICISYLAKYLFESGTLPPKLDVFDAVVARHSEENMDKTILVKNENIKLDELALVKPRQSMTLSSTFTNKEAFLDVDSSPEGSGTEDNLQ

inhibition, inactive:
CN(Cc1ccccc1)CC(O)COc1ccc(CNCc2cc3ccccc3s2)cc1 (stereo not given) 46.2%
O=C(O)CC(Cc1ccc(Cl)cc1)C(=O)Nc1cc(Cl)ccc1Cl (stereo not given) 38.6%
Cc1cc(NCCCn2ccnc2)n2ncc(-c3ccc(Cl)cc3)c2n1 38.5%
CCOC(=O)C1(CCOC)CCN(Cc2ccc(C(=O)OC)cc2)CC1 -0.386%
C=CCNC(=O)c1ccc(C2SCC(=O)N2Cc2ccccc2)cc1 (stereo not given) 20.7%
Cc1ccc(C(=O)NCC(=O)N2CCC(Cc3ccccc3)CC2)cc1 54.4%
CC(C)CNS(=O)(=O)c1ccc(CCC(=O)N2CCN(Cc3ccc4c(c3)OCO4)CC2)cc1 46.5%
COc1ccc2c(c1)-c1c(ssc1=S)C(C)(C)N2 39.6%
CC(C)OC(=O)CN1CCN(S(=O)(=O)c2cc(Cl)ccc2Cl)CC1 39%
CC(=O)c1ccc(S(=O)(=O)N(C)C(C)CCc2ccco2)cc1 (stereo not given) 28.6%
Cc1ccc(C(C)NC(=S)NCc2ccc(F)cc2)cc1C (stereo not given) 40.9%
COc1cccc(NC(=S)N(Cc2ccc(C(=O)O)cc2)Cc2ccc(OC)c(OC)c2)c1 48.2%
CCCCNC(=O)c1onc(CSc2ccc(C(C)C)cc2)c1C(=O)O 17.3%
CCN(CC)CCCN(C(=O)c1ccco1)c1nc(-c2ccc(Cl)cc2)cs1 42.7%
O=C1c2ccccc2-c2cccnc21 60.6%
O=[N+]([O-])c1ccc(Nc2ccccc2O)c2nonc12 42.7%
CCc1ccc(N/C(=N/c2nc(C)cc(C)n2)NC(C)=O)cc1 16.7%
Cc1ccc2nc(Nc3ccccc3)cc(C)c2c1 64.7%
CCSc1nnc2n1C(C)(C)Cc1ccccc1-2 23%
CCOc1ccc(OCc2ccc(C(=O)N3CCCC3)o2)cc1 50.7%
COc1ccc(C2CC(c3ccc(Br)cc3)=NN2C(=O)CN2CCCC2)cc1 (stereo not given) 51%
COc1ccc(C2SCC(=O)N2CCc2ccc(OC)c(OC)c2)cc1 (stereo not given) 24%
CC(=O)N1c2ccc(S(=O)(=O)NCc3ccccc3Cl)cc2CC1C (stereo not given) 33%
CCOC(=O)N1CCN(C(=O)c2ccc3nc(N4CCC(C)CC4)sc3c2)CC1 40.3%
CCCc1nc2oc(C(=O)OCC)c(N)c2c2c1COC(C)(C)C2 54.8%
CCOC(=O)c1oc2nc(C(C)C)c3c(c2c1N)CCC3 56.5%
OCCn1nc(-c2ccccc2)cc1-c1ccccc1 17.9%
Cc1ccc(CNc2ncc(-c3ccccc3)n2C)o1 75.2%
Cn1c(SCC(=O)N2CCN(c3ccccc3)CC2)nnc1-c1ccccc1 27.7%
CS(=O)(=O)Nc1ccccc1C(=O)NCCSc1ccccc1 18.1%
COc1ccc(C(=O)C2CCCN(C(=O)C3=CCCC3)C2)c(C)c1 (stereo not given) 23.5%
COc1ccc(NC(=O)N2CCC(n3cnc4ccccc43)CC2)cc1 50.6%
COc1ccc(C(=O)C2CCCN(C(=O)c3noc4c3CCCC4)C2)cc1F (stereo not given) 63.6%
CCC1CCCCN1CCCNC(=O)c1ccc2c(c1)c(C)c(C)n2C (stereo not given) 54.9%
O=C(Nc1cccnc1)c1ccc(COc2ccccc2Cl)o1 33.4%
CCN(CC)C(=O)c1ccc(COc2ccccc2Br)o1 65.5%
Cc1ccc(S(=O)(=O)NC(=O)COc2cc(C)ccc2C(C)C)cc1 52.6%
Cc1ccc(S(=O)(=O)CC(O)COc2ccc(F)cc2Cl)cc1 (stereo not given) 22.4%
CCN(CC)S(=O)(=O)c1ccc(OC)c(NC(=S)Nc2ccc(C)c(C)c2)c1 55.9%
Cc1ccc(S(=O)(=O)N2CCC(=O)N(CCOCc3ccc(F)cc3)CC2)cc1 43.1%
Cc1ccc(-c2nnc(N3CCCCC3)c3ccccc23)cc1S(=O)(=O)N1CCN(C)CC1 63.7%
Cc1ccc(C)c(S(=O)(=O)C(C#N)c2nc3ccccc3nc2N2CC(C)OC(C)C2)c1 (stereo not given) 27.3%
COc1cc(OC)cc(C(=O)NC(=S)NNC(=O)[C@H]2C[C@@H]2c2ccccc2)c1 40.3%
CS(=O)(=O)c1ncc(Cl)c(C(=O)Nc2ccc(OC(F)F)cc2)n1 58.6%
CS(=O)(=O)c1ncc(Cl)c(C(=O)Nc2ccc(N3CCOCC3)cc2)n1 47.9%
Cc1nn(CC2CC2)c(=O)n1-c1ccc(Oc2ccccc2)cc1 38.3%
N#Cc1c(Cl)cccc1N1CCCC1 31.6%
C[C@@H](NCCc1ccc(O)cc1)[C@@H](O)c1ccc(O)cc1 45.4%
CC(C)NCC(O)c1ccc(O)c(O)c1 (stereo not given) 69.8%
CCc1ccccc1NC(=O)C1CC(c2ccc(OC)cc2)=NO1 (stereo not given) 74.4%
N#CCCn1cc(/C=C2\NC(=S)N(c3ccccc3)C2=O)c(-c2ccc(F)cc2)n1 57.6%
Cc1ccc(C(=O)N/C(=C\c2cccs2)c2nc3ccccc3[nH]2)cc1 11.9%
CSc1ccc(C(=O)C2CCCN(C(=O)c3ccsc3)C2)cc1 (stereo not given) 56.5%
COc1ccc(C(=O)N2CCCC(O)C2)cc1OC1CCN(C(C)C)CC1 (stereo not given) 62.6%
CC(C)(C)CC(=O)NCCc1csc(-c2ccccc2)n1 41.1%
N#C/C(=N\Nc1cccc(C(F)(F)F)c1)C(=O)c1ccsc1 41.5%
CC[N+]1(CC)CC2=Cc3c(ccc4ccccc34)C(C)C2C1 (stereo not given) 52.3%
CC(=O)N(C)c1ccc(NC(=O)C(Sc2ccccc2)c2ccccc2)cc1 (stereo not given) 37%
CC(C)(C)C(=O)/C(C#N)=C/c1ccc(O)cc1 26.3%
Cc1ccc(S(=O)(=O)Oc2cccc(/C=N/n3cnnc3)c2)cc1 25.6%
CCCC1=NN2C(=N)/C(=C\c3ccc(SCc4ccco4)o3)C(=O)N=C2S1 51%
Cc1ccc(S(=O)(=O)Oc2ccccc2/C=C2/SC(=O)NC2=O)cc1 45%
CS(=O)(=O)C1=NN2C(=N)/C(=C\c3ccc(OC(=O)c4ccco4)cc3)C(=O)N=C2S1 59.2%
Cc1ccc(S(=O)(=O)Oc2ccccc2/C=C2\SC(=O)NC2=O)cc1 32.3%
CC(C)CS(=O)(=O)C1=NSC2=NC(=O)/C(=C\c3ccc(OC(=O)c4ccco4)cc3)C(=N)N21 46%
COc1ccc(/C=C/C(=O)NC2CCCCCCC2)cc1S(=O)(=O)N1CCOCC1 59%
Cc1ccccc1NC(=O)c1ccc(C)c(S(=O)(=O)N2CCN(C)CC2)c1 60.5%
CCOc1ccc(Br)cc1S(=O)(=O)N1CCCC1 36.7%
Oc1ccc(/C=N/n2c(-c3ccccc3)n[nH]c2=S)cc1Br 8.27%
CN(c1ccc(O)cc1)c1nc(-c2cccs2)cs1 23.4%
COc1ccc(C(=O)NCc2ccon2)cc1OC1CCN(C(C)C)CC1 57.9%
COc1cc(CNCCc2ccccc2)cc(Br)c1OCC(=O)Nc1ccccc1C 37.7%
Cn1c(SCc2nc3ccccc3s2)nnc1-c1cccs1 18.9%
CC(=O)Nc1ccc(S(=O)(=O)Nc2nc3ccccc3nc2Nc2ccc(N)cc2)cc1 27.9%
COc1ccc(-c2nnc(CSc3nc4ccccc4c(=O)n3CC3CCCO3)o2)cc1OC (stereo not given) 57.4%
CC(C)(C)NS(=O)(=O)c1ccc(N2C(=O)c3ccccc3C2=O)cc1 29.7%
Cc1noc(C)c1C(=O)Nc1sc(C)c(-c2ccccc2)c1C#N 36.6%
O=C(OCc1nc2ccsc2c(=O)[nH]1)c1cc(Br)c(Br)s1 33.4%
O=c1c(-c2ccccc2)c[nH]n1-c1cccc([N+](=O)[O-])c1 51.3%
Cc1[nH]n(-c2ccccc2)c(=O)c1C(c1cccc([N+](=O)[O-])c1O)c1c(C)[nH]n(-c2ccccc2)c1=O 62.9%
O=C(C1CCN(S(=O)(=O)c2ccc(Br)s2)CC1)N1CCN(c2ccccc2)CC1 7.31%
Cc1cccnc1NC(=O)c1cccc(S(=O)(=O)N2CCN(c3ccc(F)cc3)CC2)c1 28.9%
COc1cc(-c2nnc(SC/C=C/c3ccccc3)n2N)cc(OC)c1OC 32.7%
CCOC(=O)c1sc(=S)n(CC)c1NC(=O)C1CC1 23.2%
O=c1cc(CNc2ccc(Br)cc2)nc2sccn12 33.4%
CCCN1Cc2cccc(C(=O)NCc3ccccc3OC)c2C1=O 30.2%
Cc1cc(O)ccc1C1(c2ccc(O)cc2C)OC(=O)c2ccccc21 28.5%
CCCCCCCCC[n+]1cccc2c3ccccc3ccc21 42.3%
Cn1ncc2c(N3CCC(Cc4ccccc4)CC3)ncnc21 33.5%
Cc1c(C)n(CCc2ccccc2)c2ncnc(NN)c12 28.7%
O=C(NC1CC1)C1=C[C@H](c2ccc(Br)cc2)C[C@H](OCc2ccc(CO)cc2)O1 52.6%
Cn1nc(C(F)(F)F)c(-c2ccccc2)c1NC(=O)c1ccco1 58.8%
O=C(Nc1ccccc1Cl)C1CCCN(c2ncnc3c2nc2n3CCCCC2)C1 (stereo not given) 79.8%
O=C(Nc1ccc(Cl)cn1)C1CCCN(c2ncnc3c2nc2n3CCCCC2)C1 (stereo not given) 53.9%
O=C(N/N=C/c1cccc(Oc2ccccc2)c1)c1cccc(O)c1 25.8%
O=c1cc(CSc2nc3cc(Cl)ccc3o2)nc2sccn12 48.6%
O=c1cc(CN2CCN(c3ccccc3O)CC2)nc2sccn12 51.6%
O=C(Cn1nc(C(F)(F)F)c2c1CCCC2)NC1CCCC1 15.2%
O=C(Cn1nc(C(F)(F)F)cc1C1CC1)NCc1ccccc1F 3.99%
Clc1cccc(CNCCNCc2cccc(Cl)c2)c1 27.9%
O=C(CSc1nnc(Cc2ccsc2)o1)c1ccccc1 45.5%
CC(C)(C)OC(=O)NCCc1nnc(SCc2ccc(Cl)cc2)o1 24.7%
CCOC(=O)c1[nH]c(C=O)c(C(=O)OCC)c1C 38%
O=C(CSc1nccn1-c1ccc(F)cc1)NCc1ccc(F)cc1 30.9%
C=CCn1c(CSc2nc3ccccc3s2)nnc1SCC(=O)NCc1ccccc1 42.6%
COc1ccc(-c2cc(C(=O)NCCCN3CCOCC3)c3cc(C(C)C)ccc3n2)cc1 29.7%
Cc1nc2cc(C(=O)N3c4ccccc4CC3C)ccc2s1 (stereo not given) 45.4%
CCN1CCN(C(=O)CCc2nc3ccccc3n2-c2ccccc2)CC1 64%
CC(=O)c1cccc(OCC(=O)c2cc(C)n(-c3cc(C)on3)c2C)c1 24%
N#C/C(=C\c1ccc(O)c(Br)c1)C(=O)NCc1ccccc1 24.4%
